“And” between values parts separate entries of the source, which are not always exact repeats. Equal values may be shown once. The source made the active and inactive calls. The calls were made as follows: active = hit-call score of the fitted dose curve at least 0.9, where 1 is the maximum; inactive = score below 0.9.
Columns and labels:
[1] = read-out: Tumor necrosis factor receptor superfamily member 6 (Homo sapiens) (UniProt P25445); assay: LTEA_HepaRG_FAS: Life Technologies and Expression Analysis (LTEA) Assay for Fas cell surface death receptor (FAS) using HepaRG (AID 2283447); conditions: mRNA level, 48 h; actives raise or lower the signal
Procedure, shortened: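 FAS transcript level was measured by TaqMan qRT-PCR against three housekeeping genes after 48 h chemical exposure. Cells were HepaRG, 0.5% DMSO vehicle, with a top concentration of 100 uM and half-log dilutions over eight points, in duplicate.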

[2] = read-out: Fatty acid synthase (Homo sapiens) (UniProt P49327); assay: LTEA_HepaRG_FASN: Life Technologies and Expression Analysis (LTEA) Assay for Fatty Acid Synthase (FASN) using HepaRG (AID 2283448); conditions: mRNA level, 48 h; actives raise or lower the signal
Procedure, shortened: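 FASN transcript measured by TaqMan qRT-PCR, normalised to three housekeeping genes, after 48 h chemical exposure of HepaRG cells. Eight-point half-log series from 100 uM in 0.5% DMSO, duplicates; gain or loss fitted against vehicle.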

[3] = read-out: Cyclin D2 (CCND2), CCND2 (gene 894); assay: LTEA_HepaRG_CCND2: Life Technologies and Expression Analysis (LTEA) Assay for Cyclin D2 (CCND2) using HepaRG (AID 2283449); conditions: mRNA level, 48 h; actives raise or lower the signal
Procedure, shortened: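 CCND2 transcript levels, quantified by qRT-PCR and normalised to three housekeeping genes, were fitted bidirectionally against 0.5% DMSO. HepaRG cultures were dosed 48 h in duplicate with an 8-point half-log series up to 100 uM.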

[4] = read-out: Cyclin Dependent Kinase Inhibitor 1A (CDKN1A), CDKN1A (gene 1026); assay: LTEA_HepaRG_CDKN1A: Life Technologies and Expression Analysis (LTEA) Assay for Cyclin Dependent Kinase Inhibitor 1A (CDKN1A) using HepaRG (AID 2283450); conditions: mRNA level, 48 h; actives raise or lower the signal
Procedure, shortened: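 Differentiated HepaRG cells in serum-free induction medium, exposed 48 h in duplicate to eight half-log concentrations up to 100 uM in 0.5% DMSO. mRNA measured by TaqMan qRT-PCR, normalized to ACTB, GAPDH, POLR2A; bidirectional fit versus DMSO.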

[5] = read-out: Cyclin D1 (CCND1), CCND1 (gene 595); assay: LTEA_HepaRG_CCND1: Life Technologies and Expression Analysis (LTEA) Assay for Cyclin D1 (CCND1) using HepaRG (AID 2283451); conditions: mRNA level, 48 h; actives raise or lower the signal
Procedure, shortened: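 Differentiated HepaRG cells exposed 48 h in serum-free induction medium to eight half-log concentrations from 100 uM top, 0.5% DMSO, duplicates. CCND1 mRNA measured by Fluidigm TaqMan qRT-PCR, normalised to ACTB, GAPDH, POLR2A; bidirectional fit.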

[6] = read-out: catalase (CAT), CAT (gene 847); assay: LTEA_HepaRG_CAT: Life Technologies and Expression Analysis (LTEA) Assay for catalase (CAT) using HepaRG (AID 2283452); conditions: mRNA level, 48 h; actives raise or lower the signal
Procedure, shortened: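 Expression of CAT was quantified by TaqMan qRT-PCR with ACTB/GAPDH/POLR2A normalization after 48 h chemical exposure of HepaRG. Eight-point half-log series, top 100 uM, in 0.5% DMSO; gain or loss fitted against vehicle.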

[7] = read-out: flavin-containing dimethylaniline monooxygenases 3 (FMO3), FMO3 (gene 2328); assay: LTEA_HepaRG_FMO3: Life Technologies and Expression Analysis (LTEA) Assay for flavin-containing dimethylaniline monooxygenases 3 (FMO3) using HepaRG (AID 2283453); conditions: mRNA level, 48 h; actives raise or lower the signal
Procedure, shortened: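 FMO3 transcript quantified by TaqMan qRT-PCR against three housekeeping genes after 48 h chemical exposure of HepaRG cells. Eight-point half-log series, top 100 uM, 0.5% DMSO vehicle; phenobarbital 1mM induction control; up- or down-regulation fitted.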

[8] = read-out: Cytochrome P450 (CYP1A1), CYP1A1 (gene 1543); assay: LTEA_HepaRG_CYP1A1: Life Technologies and Expression Analysis (LTEA) Assay for Cytochrome P450 (CYP1A1) using HepaRG (AID 2283454); conditions: mRNA level, 48 h; actives raise or lower the signal
Procedure, shortened: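 Differentiated human HepaRG cells, after 48 h plating, exposed in duplicate for 48 h in serum-free induction medium to 8 half-log concentrations up to 100 uM in 0.5% DMSO. CYP1A1 mRNA by qRT-PCR, normalized to ACTB/GAPDH/POLR2A; bidirectional fit versus DMSO.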

[9] = read-out: CFLAR gene, CFLAR (gene 8837); assay: LTEA_HepaRG_CFLAR: Life Technologies and Expression Analysis (LTEA) Assay for CFLAR gene using HepaRG (AID 2283455); conditions: mRNA level, 48 h; actives raise or lower the signal
Procedure, shortened: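 Transcript level by qRT-PCR (normalized to ACTB, GAPDH and POLR2A) after 48 h chemical exposure of HepaRG cells, top concentration 100 uM with half-log steps, 0.5% DMSO vehicle, duplicates; fitted bidirectionally against DMSO baseline.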

[10] = read-out: Forkhead box O1 (FOXO1), FOXO1 (gene 2308); assay: LTEA_HepaRG_FOXO1: Life Technologies and Expression Analysis (LTEA) Assay for Forkhead box O1 (FOXO1) using HepaRG (AID 2283456); conditions: mRNA level, 48 h; actives raise or lower the signal
Procedure, shortened: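 FOXO1 transcript quantified by qRT-PCR after 48 h chemical exposure (top 100 uM, half-log steps, 0.5% DMSO) of HepaRG cells, housekeeping-normalized (ACTB/GAPDH/POLR2A). Changes fitted in both directions relative to vehicle.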

[11] = read-out: growth arrest and DNA damage 45 (GADD45A), GADD45A (gene 1647); assay: LTEA_HepaRG_GADD45A: Life Technologies and Expression Analysis (LTEA) Assay for growth arrest and DNA damage 45 (GADD45A) using HepaRG (AID 2283458); conditions: mRNA level, 48 h; actives raise or lower the signal
Procedure, shortened: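 GADD45A expression was measured by TaqMan qRT-PCR against three housekeeping genes (ACTB, GAPDH, POLR2A) after 48 h treatment of HepaRG cells. Eight-point half-log series up to 100 uM in 0.5% DMSO, run in duplicate.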

[12] = read-out: ABC Transporter (ABCB1), ABCB1 (gene 5243); assay: LTEA_HepaRG_ABCB1: Life Technologies and Expression Analysis (LTEA) Assay for ABC Transporter (ABCB1) using HepaRG (AID 2283460); conditions: mRNA level, 48 h; actives raise or lower the signal
Procedure, shortened: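 ABCB1 transcript level measured by TaqMan qRT-PCR against three housekeeping genes after 48 h chemical exposure of differentiated HepaRG cells. Top concentration 100 uM, half-log steps, eight points, 0.5% DMSO vehicle; bidirectional fit relative to DMSO.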

[13] = read-out: growth arrest and DNA damage 45 (GADD45B), GADD45B (gene 4616); assay: LTEA_HepaRG_GADD45B: Life Technologies and Expression Analysis (LTEA) Assay for growth arrest and DNA damage 45 (GADD45B) using HepaRG (AID 2283461); conditions: mRNA level, 48 h; actives raise or lower the signal
Procedure, shortened: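 Differentiated human HepaRG cells in serum-free induction medium exposed 48 h in duplicate to eight concentrations, top 100 uM, half-log steps, 0.5% DMSO. GADD45B mRNA by TaqMan qRT-PCR, normalized to ACTB, GAPDH, POLR2A; bidirectional fit versus DMSO.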

[14] = read-out: ABC Transporter (ABCC3), ABCC3 (gene 8714); assay: LTEA_HepaRG_ABCC3: Life Technologies and Expression Analysis (LTEA) Assay for ABC Transporter (ABCC3) using HepaRG (AID 2283462); conditions: mRNA level, 48 h; actives raise or lower the signal
Procedure, shortened: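 Differentiated human HepaRG cells exposed 48 h in serum-free induction medium, 0.5% DMSO vehicle, 8-point half-log series to 100 uM in duplicate. ABCC3 mRNA by qRT-PCR, normalised to ACTB, GAPDH, POLR2A; bidirectional fit vs DMSO.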

[15] = read-out: ABC Transporter (ABCB11), ABCB11 (gene 8647); assay: LTEA_HepaRG_ABCB11: Life Technologies and Expression Analysis (LTEA) Assay for ABC Transporter (ABCB11) using HepaRG (AID 2283463); conditions: mRNA level, 48 h; actives raise or lower the signal
Procedure, shortened: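 ABCB11 transcript levels quantified by TaqMan qRT-PCR against three housekeeping genes after 48 h chemical exposure of HepaRG cultures. Concentrations up to 100 uM in half-log steps, 0.5% DMSO vehicle; both induction and suppression scored.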

[16] = read-out: ABC Transporter (ABCC2), ABCC2 (gene 1244); assay: LTEA_HepaRG_ABCC2: Life Technologies and Expression Analysis (LTEA) Assay for ABC Transporter (ABCC2) using HepaRG (AID 2283464); conditions: mRNA level, 48 h; actives raise or lower the signal
Procedure, shortened: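 Differentiated HepaRG cells in serum-free induction medium exposed 48 h to eight half-log concentrations up to 100 uM, 0.5% DMSO, in duplicate. ABCC2 mRNA measured by qRT-PCR (TaqMan, Fluidigm), normalized to ACTB, GAPDH and POLR2A. Fitted in both directions against DMSO.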

[17] = read-out: Broad substrate specificity ATP-binding cassette transporter ABCG2 (Homo sapiens) (UniProt Q9UNQ0); assay: LTEA_HepaRG_ABCG2: Life Technologies and Expression Analysis (LTEA) Assay for ABC Transporter (ABCG2) using HepaRG (AID 2283465); conditions: mRNA level, 48 h; actives raise or lower the signal
Procedure, shortened: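 ABCG2 transcript was quantified by TaqMan qRT-PCR against three housekeeping genes in HepaRG cells. Cells were treated in duplicate for 48 h across an 8-point half-log series up to 100 uM, with 0.5% DMSO vehicle. Gain or loss versus DMSO was fit.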

[18] = read-out: ATP-citrate lyase (ACLY), ACLY (gene 47); assay: LTEA_HepaRG_ACLY: Life Technologies and Expression Analysis (LTEA) Assay for ATP-citrate lyase (ACLY) using HepaRG (AID 2283466); conditions: mRNA level, 48 h; actives raise or lower the signal
Procedure, shortened: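 ACLY mRNA quantified by qRT-PCR on Fluidigm arrays against three housekeeping genes, after 48 h chemical treatment of HepaRG cells (top concentration 100 uM, half-log steps, 0.5% DMSO vehicle). Up- or down-regulation fitted relative to DMSO.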

[19] = CEETOX_H295R_TESTO: CeeTox H295R High-throughput Steroidogenesis Assay for Testosterone (TESTO) (AID 2283457); conditions: actives raise or lower the signal;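 as to AC50: cells exposed to chemicals for 48 h before medium collection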
Procedure, shortened: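 H295R adrenal cells, passage ≤10, exposed to chemicals for 48 h. Testosterone in medium measured by MTBE extraction and HPLC-MS/MS against a 7-point standard curve. Bidirectional fit versus DMSO; MTT viability checked in the same wells.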

[20] = read-out: Forkhead box O3 (FOXO3), FOXO3 (gene 2309); assay: LTEA_HepaRG_FOXO3: Life Technologies and Expression Analysis (LTEA) Assay for Forkhead box O3 (FOXO3) using HepaRG (AID 2283459); conditions: mRNA level, 48 h; actives raise or lower the signal
Procedure, shortened: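 FOXO3 transcript measured by qRT-PCR (normalized to ACTB, GAPDH, POLR2A) after 48 h exposure of HepaRG cells in serum-free induction medium. Duplicates, eight half-log concentrations up to 100 uM, 0.5% DMSO; gain or loss fitted against DMSO.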

Measured: AC50

Fatty acid synthase (Homo sapiens), sequence (P49327 whole entry, looked up): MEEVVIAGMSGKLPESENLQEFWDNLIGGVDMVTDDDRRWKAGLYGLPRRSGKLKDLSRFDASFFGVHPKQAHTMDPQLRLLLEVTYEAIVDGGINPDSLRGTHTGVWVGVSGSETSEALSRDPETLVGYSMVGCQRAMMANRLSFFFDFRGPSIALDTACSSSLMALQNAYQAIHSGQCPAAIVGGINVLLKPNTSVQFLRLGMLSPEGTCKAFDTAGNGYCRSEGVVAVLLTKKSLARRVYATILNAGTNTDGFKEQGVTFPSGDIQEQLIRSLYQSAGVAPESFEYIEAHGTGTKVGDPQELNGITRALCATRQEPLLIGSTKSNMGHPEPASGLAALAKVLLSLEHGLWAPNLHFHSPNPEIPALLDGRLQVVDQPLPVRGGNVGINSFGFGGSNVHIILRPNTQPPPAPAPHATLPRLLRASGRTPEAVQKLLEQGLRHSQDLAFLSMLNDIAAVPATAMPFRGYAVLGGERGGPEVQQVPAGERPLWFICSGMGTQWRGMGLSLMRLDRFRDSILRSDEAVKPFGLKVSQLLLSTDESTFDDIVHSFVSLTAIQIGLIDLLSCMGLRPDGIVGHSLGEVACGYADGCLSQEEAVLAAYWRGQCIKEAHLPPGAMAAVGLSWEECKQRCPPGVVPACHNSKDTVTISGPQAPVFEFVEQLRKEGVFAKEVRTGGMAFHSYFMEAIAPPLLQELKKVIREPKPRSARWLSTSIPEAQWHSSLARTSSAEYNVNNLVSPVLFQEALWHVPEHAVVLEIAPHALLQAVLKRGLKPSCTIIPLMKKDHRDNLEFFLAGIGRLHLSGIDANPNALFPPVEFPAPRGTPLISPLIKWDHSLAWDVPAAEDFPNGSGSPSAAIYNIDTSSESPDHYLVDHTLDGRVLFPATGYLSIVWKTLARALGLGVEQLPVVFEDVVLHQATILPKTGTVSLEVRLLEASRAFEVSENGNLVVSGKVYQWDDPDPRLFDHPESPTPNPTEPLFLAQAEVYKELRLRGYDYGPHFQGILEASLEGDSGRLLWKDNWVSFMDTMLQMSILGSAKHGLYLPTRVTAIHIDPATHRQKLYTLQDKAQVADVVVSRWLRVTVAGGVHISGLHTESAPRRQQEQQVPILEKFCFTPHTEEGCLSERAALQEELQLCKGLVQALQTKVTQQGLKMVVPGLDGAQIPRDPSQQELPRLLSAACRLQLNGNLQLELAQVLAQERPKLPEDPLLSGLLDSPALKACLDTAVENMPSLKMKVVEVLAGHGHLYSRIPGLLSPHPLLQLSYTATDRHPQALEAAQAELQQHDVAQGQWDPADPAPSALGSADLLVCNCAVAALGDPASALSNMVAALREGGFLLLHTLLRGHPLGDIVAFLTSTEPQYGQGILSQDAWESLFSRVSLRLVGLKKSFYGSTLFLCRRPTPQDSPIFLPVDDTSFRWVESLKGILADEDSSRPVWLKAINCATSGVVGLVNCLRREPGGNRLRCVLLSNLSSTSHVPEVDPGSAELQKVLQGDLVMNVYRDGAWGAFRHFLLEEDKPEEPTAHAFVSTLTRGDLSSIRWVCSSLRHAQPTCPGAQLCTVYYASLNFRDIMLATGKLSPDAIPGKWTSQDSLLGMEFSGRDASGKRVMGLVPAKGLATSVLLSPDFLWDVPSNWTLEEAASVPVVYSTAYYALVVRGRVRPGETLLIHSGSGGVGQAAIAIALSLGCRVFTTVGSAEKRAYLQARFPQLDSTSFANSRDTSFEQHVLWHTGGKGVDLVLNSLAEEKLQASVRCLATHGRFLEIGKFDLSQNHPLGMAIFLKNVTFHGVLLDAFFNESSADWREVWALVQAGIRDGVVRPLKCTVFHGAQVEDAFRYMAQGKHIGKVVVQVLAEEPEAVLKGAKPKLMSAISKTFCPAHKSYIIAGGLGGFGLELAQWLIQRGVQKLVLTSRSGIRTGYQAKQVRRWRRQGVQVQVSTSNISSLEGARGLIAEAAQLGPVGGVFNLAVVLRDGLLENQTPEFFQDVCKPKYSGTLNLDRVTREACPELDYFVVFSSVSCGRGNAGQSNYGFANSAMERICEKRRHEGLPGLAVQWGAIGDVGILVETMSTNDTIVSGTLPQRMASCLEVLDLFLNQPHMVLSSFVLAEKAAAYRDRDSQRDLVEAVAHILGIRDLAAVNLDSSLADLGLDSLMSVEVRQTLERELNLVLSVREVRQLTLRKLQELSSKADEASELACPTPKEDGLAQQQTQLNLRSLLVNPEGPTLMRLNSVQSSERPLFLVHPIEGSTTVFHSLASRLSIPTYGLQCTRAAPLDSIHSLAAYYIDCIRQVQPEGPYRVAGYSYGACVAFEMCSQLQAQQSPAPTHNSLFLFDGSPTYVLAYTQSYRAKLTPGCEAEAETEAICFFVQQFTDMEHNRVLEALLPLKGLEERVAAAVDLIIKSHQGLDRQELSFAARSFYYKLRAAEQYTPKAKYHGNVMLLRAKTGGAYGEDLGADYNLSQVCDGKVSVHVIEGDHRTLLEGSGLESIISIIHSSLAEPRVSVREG
Broad substrate specificity ATP-binding cassette transporter ABCG2 (Homo sapiens), sequence (Q9UNQ0 whole entry, looked up): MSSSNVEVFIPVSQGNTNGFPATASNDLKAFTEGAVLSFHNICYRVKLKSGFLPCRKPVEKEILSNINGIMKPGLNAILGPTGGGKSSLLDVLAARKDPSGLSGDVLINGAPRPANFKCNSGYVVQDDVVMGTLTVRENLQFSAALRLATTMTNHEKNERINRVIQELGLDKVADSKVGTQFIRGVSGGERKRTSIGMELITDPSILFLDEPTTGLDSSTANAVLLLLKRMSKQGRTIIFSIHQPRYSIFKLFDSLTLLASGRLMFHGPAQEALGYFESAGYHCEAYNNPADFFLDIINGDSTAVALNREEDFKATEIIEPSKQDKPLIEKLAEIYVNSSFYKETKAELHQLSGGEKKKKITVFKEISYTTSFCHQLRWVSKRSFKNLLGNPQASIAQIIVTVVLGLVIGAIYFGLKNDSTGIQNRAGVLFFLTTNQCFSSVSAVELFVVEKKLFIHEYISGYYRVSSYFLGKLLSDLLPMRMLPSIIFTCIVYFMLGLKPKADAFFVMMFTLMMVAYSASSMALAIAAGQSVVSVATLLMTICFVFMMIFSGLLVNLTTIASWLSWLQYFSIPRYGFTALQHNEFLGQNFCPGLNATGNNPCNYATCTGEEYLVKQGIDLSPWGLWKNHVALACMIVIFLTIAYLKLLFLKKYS

CN(C)NC(=O)CCC(=O)O
inactive: [1] | [2] | [3] | [4] | [5] | [6] | [7] | [8] | [9] | [10] | [11] | [12] | [13] | [14] | [15] | [16] | [17] | [18]

COc1ccc(C(=CC(=O)N2CCOCC2)c2ccc(Cl)cc2)cc1OC
active: [8] 50 µM | [19] 32.8 µM | [16] 11 µM
inactive: [1] | [2] | [3] | [4] | [5] | [6] | [7] | [9] | [10] | [11] | [12] | [14] | [15] | [17] | [18]

CC(C1CC1)C(O)(Cn1cncn1)c1ccc(Cl)cc1 (configuration not stated)
active: [7] 77.7 µM | [8] 17 µM | [12] 13.1 µM | [18] 31.7 µM
inactive: [1] | [2] | [3] | [4] | [5] | [6] | [9] | [10] | [11] | [13] | [14] | [15] | [16] | [17]

N#CSCSC#N
active: [2] 64.6 µM | [6] 74.9 µM | [7] 83.2 µM | [8] 50 µM | [9] 75.2 µM | [10] 80.6 µM | [13] 50 µM | [15] 50 µM
inactive: [1] | [3] | [4] | [5] | [11] | [12] | [14] | [16] | [17] | [18]

CCOC(=O)COc1cc(-c2nn(C)c(OC(F)F)c2Cl)c(F)cc1Cl
active: [8] 50 µM | [12] 34.3 µM | [16] 50 µM
inactive: [1] | [2] | [3] | [4] | [5] | [6] | [7] | [9] | [10] | [19] | [11] | [20] | [14] | [15] | [17] | [18]

CON=C(C(=O)OC)c1ccccc1CON=C(C)c1cccc(C(F)(F)F)c1
inactive: [1] | [2] | [3] | [4] | [5] | [6] | [7] | [9] | [10] | [11] | [20] | [12] | [14] | [16] | [17] | [18]
active: [8] 50 µM | [15] 85.5 µM

CN(C)[C@@H]1C(=O)C(C(N)=O)=C(O)[C@@]2(O)C(=O)C3=C(O)c4c(O)cccc4[C@@](C)(O)[C@H]3[C@H](O)[C@@H]12
inactive: [1] | [2] | [3] | [4] | [5] | [6] | [7] | [9] | [10] | [11] | [12] | [13] | [14] | [15] | [16] | [17] | [18]
active: [8] 66.4 µM and 18.3 µM
